In the assay the test system is CLK1. As to conditions: concentration: 1 μM,replicates: in singlicate; n = 1.
For `Cc1ccc(-n2nc(C(C)(C)C)cc2NC(=O)Nc2ccc(OCCN3CCOCC3)c3ccccc23)cc1` [GW839464], the “%Inh” value was 22%.
The figure for `CC(C)Nc1cc(-c2ccc3c(N)n[nH]c3c2)nc(N)n1` [GSK2221681] is 74%.
The figure for `Cl.Cl.NC[C@H](Cc1ccc(C(F)(F)F)cc1)NC(=O)c1cc(Br)c(-c2ccnc3[nH]ccc23)s1` [GSK1487252] is 62%; for `CCN(CC)CCCCNc1ncc2cc(-c3c(Cl)cccc3Cl)c(NC(=O)NC(C)(C)C)nc2n1` it is 0%.
The figure for `C[C@@H]1CCN(C(=O)CC#N)C[C@@H]1N(C)c1ncnc2[nH]ccc12` is 9%; for `Cc1n[nH]c2ccc(-c3cc(OC[C@@H](N)Cc4ccccc4)cnc3-c3ccoc3)cc12.O=C(O)C(F)(F)F.O=C(O)C(F)(F)F` [GSK507358] it is 38%; for `O=C(NCCCN1CCOC1=O)c1cnc(NCc2cc(Cl)ccc2Cl)nc1NC1CCCC1` it is 0%.
Consider `Cl.Cl.Nc1nc(-c2ccc3c(N)n[nH]c3c2)cc(N2CCCC(NC(=O)c3ccccc3)C2)n1` (centres unmarked) [GSK2286775], for which the “%Inh” value amounted to 48%.
In the case of `Cc1occc1-c1nc(N)c(OC[C@@H](N)Cc2c[nH]c3ccccc23)cc1-c1cc2c(C)n[nH]c2cn1` [GSK1660450], the “%Inh” value is on record as 99.5%.
The figure for `CCn1c(-c2nonc2N)nc2c(C#CC(C)(C)O)nc(OCCN)cc21.Cl.Cl` [GSK902056] is 13%; for `CNC(=O)c1ccccc1Sc1ccc2c(/C=C/c3ccccn3)n[nH]c2c1` it is 0%; for `CC(C)N1C(=O)Cc2cc(Nc3ncc(C(F)(F)F)c(NCc4cccc(S(C)(=O)=O)c4)n3)ccc21` it is 51%.
The figure for `C[C@H]1Oc2cc(cnc2N)-c2c(nn(C)c2C#N)CN(C)C(=O)c2ccc(F)cc21` is 17%.
The figure for `NC(=O)c1cc(-c2ccccc2)cc2c(C3CCNCC3)c[nH]c12` [GSK301362] is 36%.

The values above are taken from PMC5540273 (PLoS ONE, 2017).
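Further: KINOMEscan kinase panel screen.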
